# Bioassay records from PubChem.
# SW480 rerep: inducers of DNA re-replication in SW480 colon cancer cells. SW480 DNA re-replication, Hoechst DNA content imaging, 48 h. Potency, µM (doses to about 46.1 µM), without a hit: at the highest dose re-replication activation, most hits filed as activators. actives 1.8% (n = 340,000). AID 624297; note: % of control where 0% means no effect; nearly all actives have a fitted effect of over 55% in size
#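 Treated cells incubate 48 hr (37 C, 5% CO2), are stained 40 min with Hoechst, and nuclear fluorescence is enumerated; a rise in nuclei with high DNA signal marks re-replication.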
# KB-3-1 cytotox: KB-3-1 parental cell cytotoxicity; AID 1347075; actives 1.4% (n = 400,000); KB-3-1 viability, CellTiter-Glo ATP luminescence, 72 h; Potency, µM (doses to about 46.1 µM), usual class: cytotoxic; note: % is set by controls: 0 for no effect and ±100 for the full control effect; nearly all actives have a fitted effect of over 60% in size
#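 Using CellTiter-Glo luminescence, growth of non-resistant KB-3-1 adenocarcinoma cells is assessed 72 h after pin-tool compound addition at 37 °C. Normalized responses across the concentration series yield fitted curves.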
# MCF10A rereplic: inducers of DNA re-replication in MCF 10A breast cells | MCF 10A DNA re-replication, Hoechst nuclear intensity, 48 h | Potency, µM (series often up to 46.1 µM), for inactives: at the top dose activity, positive = re-replication, hits mostly activators | actives 2.9% (n = 350,000); note: % of control where 0% means no effect; nearly all actives have a fitted effect of over 50% in size
# RGS4 inh: inhibitors of human regulator of G protein signaling 4 | P49798 | Transcreener GDP fluorescence polarization, RGS4-accelerated GTP hydrolysis | Potency, µM (highest dose often 114 µM), inactives show at the top dose activity change, negative = inhibition, usual class: inhibitors | actives 0.039% (n = 390,000) | AID 504845; note: % is set by controls: 0 for no effect and ±100 for the full control effect; nearly all actives have a fitted effect of over 75% in size
# Target sequence (P49798 whole entry, looked up): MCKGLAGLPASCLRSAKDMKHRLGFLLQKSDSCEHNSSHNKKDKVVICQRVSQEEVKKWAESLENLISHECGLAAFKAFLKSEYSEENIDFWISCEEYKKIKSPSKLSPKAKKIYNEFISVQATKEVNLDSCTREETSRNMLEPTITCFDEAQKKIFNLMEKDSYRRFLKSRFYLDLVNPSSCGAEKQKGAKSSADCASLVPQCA
#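 MLSMR compounds (23 nl, pin-transferred) preincubated 10 min at room temperature with a 500nM (2x) first reagent, then RGS4 at 900nM (2x) plus Transcreener GDP mix added; fluorescence polarization (620/688 nm) read before and after 90 min at 30 °C.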
# KB-V1 cytotox: KB-V1 MDR subline cytotoxicity; KB-V1 MDR cells viability, CellTiter-Glo, 72 h; Potency, µM (titrated, usually from 46.1 µM), actives largely listed as cytotoxic; actives 3.4% (n = 400,000); AID 1347076; note: % is set by controls: 0 for no effect and ±100 for the full control effect; nearly all actives have a fitted effect of over 60% in size
#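 Cells of the MDR subline KB-V1 are plated, dosed with compound at multiple concentrations, and incubated 72 h at 37 degrees C; CellTiter-Glo is then added and luminescence read after 10 min.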
# TSG101-PTAP inh: blocks PTAP/TSG101 interaction to inhibit HIV-1 budding; Fluorescence polarization, FITC-PTAP peptide / Tsg101 binding; AID 493005; Q99816; Potency, µM (highest dose often 115 µM), for the others: top-dose activity change, negative = inhibition, hits mostly inhibitors; 340,000 tested, under 10 active; active = well fitted inhibition curve with a large enough effect in the main read-out, with a control signal flat, not every such curve was filed as active; inconclusive = small, poorly fitted or top-dose-only effect, or effect the other way, or a change in a side signal; inactive = no such curve, though single readings can be large or run the other way; note: % of control where 0% means no effect
# Target sequence (Q99816 whole entry, looked up): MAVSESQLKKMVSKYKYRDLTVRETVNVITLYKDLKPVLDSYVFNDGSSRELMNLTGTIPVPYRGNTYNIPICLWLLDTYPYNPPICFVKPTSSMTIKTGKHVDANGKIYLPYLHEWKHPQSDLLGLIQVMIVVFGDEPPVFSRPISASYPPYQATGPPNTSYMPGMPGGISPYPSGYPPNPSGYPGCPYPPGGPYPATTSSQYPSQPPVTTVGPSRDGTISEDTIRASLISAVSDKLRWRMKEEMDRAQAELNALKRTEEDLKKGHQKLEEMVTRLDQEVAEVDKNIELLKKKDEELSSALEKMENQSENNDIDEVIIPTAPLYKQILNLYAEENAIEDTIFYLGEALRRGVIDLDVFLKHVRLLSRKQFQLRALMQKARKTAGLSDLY
#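 Fluorescence polarization binding of Tsg101 binding domain (10 uM final) to FITC-labeled PTAP peptide (50 nM final) in HEPES pH 7.5 buffer with NaCl, Tween 20, EDTA, TCEP. Compounds added before peptide; binding 20 min at RT.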
# An asterisk follows results filed as active; i = inactive; ? = inconclusive; . = no result shown; [ ] = remark or other dose. An excerpt weighted towards active compounds, which were near 6.6% of everything screened. Unless noted, calls come from the whole dose curve; as a rule, active = well fitted curve in the direction sought with a large enough effect; inconclusive = small, poorly fitted or top-dose-only effect, or another doubt; inactive = no such curve, though single readings can be large; an effect the other way counts as inactive or inconclusive. Potency is the fitted concentration of half-maximal effect.
SMILES,SW480 rerep,KB-3-1 cytotox,MCF10A rereplic,RGS4 inh,KB-V1 cytotox,TSG101-PTAP inh
Clc1cccc(-c2nnc(-c3ccccc3)o2)c1,-0.4%,?,16.4µM*,3.9%,?,0.1%
CCc1nc(Nc2ccc(F)c(Cl)c2)c2c3c(sc2n1)CCCC3,.,i,.,-14.4%,i,.
COc1ccc2c(=O)c(-c3ccccc3)coc2c1,-4.5%,i,-0.2%,141.5%[56.9 µM],i,-1.7%
O=C(NN=Cc1c(O)ccc2ccccc12)c1ccc2c(c1)OCO2,20.6µM*,?,11.6µM*,16.5%,?,-6.3%
COC(=O)Nc1ccc(S(=O)(=O)Nc2cccc3ccccc23)cc1,?,?,29.8%,-11.6%,14.6µM*,-3.8%
CC(=O)N/N=C/c1cc(C(C)C)cc(/C=N/NC(C)=O)c1O,14.6µM*,i,18.4µM*,-6.6%,?,?
CCOc1ccccc1NC(=O)Cn1nnc(C(=O)NCc2ccco2)c1N,?,0.0103µM*,0.126µM*,9.8%,0.259µM*,-5.6%
COc1ccc(Cn2c(C3CC3)nc3ccc(NC(=O)C4CC4)cc3c2=O)cc1,14.5%,?,8.9%,-12.4%,23.1µM*,-3.3%
COc1ccc(Cn2c(C)c(C)c(C#N)c2NC(=O)Nc2cccc(C)c2)cc1,-0.4%,i,?,-14.6%,i,1.2%
CCCOc1ccc(C(=O)CCC(=O)OCC(=O)N(CC)c2c(N)n(Cc3ccccc3)c(=O)[nH]c2=O)cc1,0.5%,i,-4.7%,-13.4%,i,0.2%
CCc1ccccc1NC(=O)CC1S/C(=N\c2nccs2)N(CC)C1=O (centres undefined),1.6%,i,?,28.3%,8.2µM*,-4.3%
Cc1ccc(-n2ncc(C(=O)NCCc3ccsc3)c2C2CCN(C(=O)OC(C)(C)C)CC2)c(C)c1,.,i,.,-6.5%,i,.
O=C(CSc1nc2ccccc2c(=O)n1-c1ccc(F)cc1)NCc1ccco1,-3.2%,i,8.4%,-12.0%,11.6µM*,-8.6%
Cc1cccc(Oc2nccc(C(F)(F)F)c2C(=O)Nc2ccc(F)cc2F)c1,-8.3%,i,5.4%,-1.5%,i,-0.9%
COc1ccc(Cn2c(C(=O)O)c(CNCc3ccccc3F)c3ccc(OC)cc32)cc1,.,.,.,-4.7%,.,.
COc1ccc(C(=O)/C=C/c2ccc(C)cc2)c(OC(=O)c2ccc([N+](=O)[O-])cc2)c1,-4.1%[9.22 µM],?,?,-6.3%,i,0.2%
O=[N+]([O-])c1ccc(O)c(/C=N/Nc2nc3ccccc3[nH]2)c1,22.8%,?,8.2µM*,-11.8%,?,-6.8%
COC(=O)[C@@]12C[C@@H](CC(=O)NCc3cccs3)C(=O)N(Cc3ccccc3)C1=CCC(C)(C)C2,.,i,.,.,?,.
CC(=O)Nc1ccc(NC(=O)C2CC(=O)Nc3nc4ccccc4n32)cc1 (centres undefined),-7.1%,i,-16.9%,-5.6%,i,-0.9%
CCOC(=O)c1sc2nc(CC(=O)OC)nc(N3CCN(c4ccc(OC)cc4)CC3)c2c1C,-3.2%,i,-0.8%,-7.6%,?,-2.9%
CCOc1ccc(CCNC(=O)NCc2noc3ccc(C)cc23)cc1,.,i,.,30.1%,i,.
CC1(C)CC(=O)C2=C(C1)NC(Nc1nc3ccccc3o1)=NC2c1cccc(F)c1 (centres undefined),.,i,.,-6.6%,i,.
Cc1cccc(NC(=S)N(CCCN2CCOCC2)Cc2cn(C)c3ccccc23)c1,?,?,?,-9.6%,i,-4.1%
CCC(C)(C)c1ccc2c(c1)C(=O)c1ccccc1C2=O,-0.4%,i,?,-7.7%,?,0.1%
COc1cccc(C(=O)NNc2c3ccccc3nc3ccccc23)c1,-11.0%,i,15.5%,-1.3%,?,-4.0%
SMILES,SW480 rerep,KB-3-1 cytotox,MCF10A rereplic,RGS4 inh,KB-V1 cytotox,TSG101-PTAP inh
Cc1nn(Cc2ccccc2Cl)c2sc(C(=O)Nc3ccccc3N3CCOCC3)cc12,174.4%,?,9.2µM*,-6.4%,?,-0.1%
Cc1cccc(NC(=O)C2(C)CC3c4ccccc4C2c2ccccc23)c1C (centres undefined),-83.2%,?,7.9%,-6.2%,7.31µM*,-3.6%
CC(=O)Oc1ccc(C(=O)Nc2cc(C)ccc2NC(=O)COc2ccccc2)cc1,-3.6%,i,-0.6%,10.7%,16.4µM*,-2.7%
CCNc1nc(-c2sc(NC(=O)C(C)(C)C)nc2C)c(-n2cc(-c3ccccc3)nn2)s1,.,?,.,.,18.4µM*,.
CCCCCc1c(-c2ccc(F)cc2F)ncn1CCc1ccccc1OC,.,?,.,.,13µM*,.
COC(=O)c1cc2c([nH]c1=O)CC(c1ccccc1)CC2=O (centres undefined),.,i,.,.,?,.
COc1cc(NC(=O)c2ccc(C)cc2C)ccc1NC(=O)c1cc2ccccc2o1,?,?,9.2µM*,14.6%,i,-2.3%
COc1cc(SC)ccc1C(=O)Nc1ccc(C)cc1,6.3%,?,1.6%,-10.3%,?,-0.1%
COc1cc(-c2nc(S(=O)(=O)c3ccc(Cl)cc3)c(N3CCOCC3)o2)cc(OC)c1OC,3.0%,i,14.4%,-10.1%,0.517µM*,-5.5%
CC(C)C[C@H](NC(=O)OC(C)(C)C)C(=O)N[C@@H](CO)[C@H](O)[C@@H]1C[C@@H]1C(=O)NC1CCCCC1,8.6%,i,?,-18.5%,10.3µM*,-4.2%
CC1=C(c2ccc(NN=C(C#N)C#N)cc2)NNC(=O)C1,?,.,1.5%,.,.,.
COc1ccc(N2CC(C(=O)Nc3ccccc3N3CCCC3)CC2=O)c(OC)c1 (centres undefined),20.6µM*,7.31µM*,?,2.3%,?,-0.9%
O=CN/N=C/c1c(O)ccc2ccccc12,18.0%,7.31µM*,1.4%,-25.7%,?,?
COc1ccc(/C=N/NC(=O)CNC(=O)c2ccc3c(c2)OCCO3)cc1OC,1.3%,i,8.2%,20.4%,i,-12.7%
Cn1nc(C(F)(F)F)c2cc(NC(=O)OCc3ccc(C(C)(C)C)cc3)sc21,14.6%,i,14.6µM*,-16.2%,i,-0.5%
O=C(Nc1cccc(-c2cn3ccccc3n2)c1)c1cccc(Cl)c1,21.4%,i,?,-31.7%,9.2µM*,1.4%
O=c1c2sc3nc(N4CCOCC4)c4c(c3c2ncn1CCc1ccccc1)CCCC4,-6.6%,i,?,6.2%,2.31µM*,-2.8%
O=C(/C=C\N1CCOCC1)c1ccc(Br)cc1,1.9%,i,5.8µM*,-24.2%,i,-5.1%
